# Experimental data from article PMC7862700, “An all-to-all approach to the identification of sequence-specific readers for epigenetic DNA modifications on cytosine”.
# Key:
# Assay in all cases: DAPPL (digital affinity profiling via proximity ligation, sequencing); 10 mM Tris-HCl pH 7.5, 50 mM NaCl, 1 mM DTT, 4% glycerol, room temperature, 30 min; GST-TFs on glutathione beads, 16-mer random dsDNA library, 0.1% formaldehyde crosslink after washing; high values mean tight binding
# FLI1 = molecular target: T1, FLI1 (Homo sapiens, UniProt Q01543 1-452); conditions: protein: recombinant; tags: N-terminal GST; dsDNA, one strand shown
# T1 sequence: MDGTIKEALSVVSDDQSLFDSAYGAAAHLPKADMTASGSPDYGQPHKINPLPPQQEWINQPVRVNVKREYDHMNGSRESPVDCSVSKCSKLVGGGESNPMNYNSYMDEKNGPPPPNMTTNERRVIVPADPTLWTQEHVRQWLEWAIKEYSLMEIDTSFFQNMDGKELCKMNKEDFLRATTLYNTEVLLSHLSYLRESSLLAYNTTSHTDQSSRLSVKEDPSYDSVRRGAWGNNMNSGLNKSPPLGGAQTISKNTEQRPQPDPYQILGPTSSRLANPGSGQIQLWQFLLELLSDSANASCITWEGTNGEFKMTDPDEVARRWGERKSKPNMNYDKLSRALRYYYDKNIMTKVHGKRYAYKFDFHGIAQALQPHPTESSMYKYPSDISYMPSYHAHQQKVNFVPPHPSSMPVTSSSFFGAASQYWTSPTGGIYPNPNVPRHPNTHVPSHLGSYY
# Method in brief: (§1)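 Binding signal is each hexamer's read frequency for a factor divided by its frequency in the tag-only sample. The factors were GST-fused human transcription factors from yeast, captured on glutathione beads, DNA-barcoded and pooled with that sample. Pools were incubated with 200 nmole of a random double-stranded 16-mer DNA library in Tris/NaCl/DTT/glycerol buffer at room temperature for 30 min, then washed, crosslinked with 0.1% formaldehyde, proximity-ligated with BsaI/T4 ligase (1 h, 37 °C), PCR-amplified and sequenced on an Illumina NextSeq500.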
# ELK1 = molecular target: T2, ELK1 (Homo sapiens, UniProt P19419 1-428); conditions: protein: recombinant; tags: N-terminal GST; dsDNA, one strand shown
# T2 sequence: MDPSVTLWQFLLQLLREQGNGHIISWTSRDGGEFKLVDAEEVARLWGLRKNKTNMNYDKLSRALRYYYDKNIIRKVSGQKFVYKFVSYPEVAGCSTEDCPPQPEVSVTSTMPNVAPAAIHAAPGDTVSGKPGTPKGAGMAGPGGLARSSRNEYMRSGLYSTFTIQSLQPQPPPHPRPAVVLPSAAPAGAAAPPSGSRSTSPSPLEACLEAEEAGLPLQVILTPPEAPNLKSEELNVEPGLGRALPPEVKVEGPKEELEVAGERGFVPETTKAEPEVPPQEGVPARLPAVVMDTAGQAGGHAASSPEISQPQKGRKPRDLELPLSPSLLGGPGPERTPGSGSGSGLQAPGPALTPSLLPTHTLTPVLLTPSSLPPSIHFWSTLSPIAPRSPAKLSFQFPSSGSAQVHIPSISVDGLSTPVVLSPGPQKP
# Method in brief: as §1
# GABPA = molecular target: T3, GABPA (Homo sapiens, UniProt Q06546 1-454); conditions: protein: recombinant; tags: N-terminal GST; dsDNA, one strand shown
# T3 sequence: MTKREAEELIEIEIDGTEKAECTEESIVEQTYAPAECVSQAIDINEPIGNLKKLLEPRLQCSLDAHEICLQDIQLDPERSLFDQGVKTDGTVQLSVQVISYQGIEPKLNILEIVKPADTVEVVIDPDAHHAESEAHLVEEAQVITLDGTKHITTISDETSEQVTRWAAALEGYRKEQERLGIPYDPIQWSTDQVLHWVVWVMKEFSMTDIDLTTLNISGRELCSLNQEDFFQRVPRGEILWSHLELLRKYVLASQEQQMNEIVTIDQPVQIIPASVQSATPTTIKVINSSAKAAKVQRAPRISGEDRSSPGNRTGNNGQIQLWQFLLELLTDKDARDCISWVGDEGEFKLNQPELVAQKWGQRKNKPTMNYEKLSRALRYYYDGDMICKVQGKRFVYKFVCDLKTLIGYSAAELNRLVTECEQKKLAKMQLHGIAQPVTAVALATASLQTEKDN
# Method in brief: as §1
# ERG = molecular target: T4, ERG (Homo sapiens, UniProt P11308 1-479); conditions: protein: recombinant; tags: N-terminal GST; dsDNA, one strand shown
# T4 sequence: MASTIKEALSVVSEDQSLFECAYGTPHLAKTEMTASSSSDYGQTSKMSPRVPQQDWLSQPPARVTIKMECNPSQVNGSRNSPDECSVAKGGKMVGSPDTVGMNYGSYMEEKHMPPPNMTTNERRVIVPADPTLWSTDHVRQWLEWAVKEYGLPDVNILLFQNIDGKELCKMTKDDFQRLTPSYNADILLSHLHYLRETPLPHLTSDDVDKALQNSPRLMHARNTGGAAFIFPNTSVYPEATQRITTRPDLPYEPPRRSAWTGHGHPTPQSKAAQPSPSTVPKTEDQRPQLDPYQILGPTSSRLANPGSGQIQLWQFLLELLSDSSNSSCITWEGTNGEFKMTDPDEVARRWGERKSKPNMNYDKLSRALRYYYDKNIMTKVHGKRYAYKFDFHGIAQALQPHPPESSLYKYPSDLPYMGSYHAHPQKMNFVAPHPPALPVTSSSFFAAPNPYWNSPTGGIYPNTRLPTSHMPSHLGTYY
# Method in brief: as §1
# ELF1 = ELF1 (Homo sapiens, UniProt P32519 1-619); conditions: protein: recombinant; tags: N-terminal GST; dsDNA, one strand shown
# Chain of ELF1 (P32519 whole entry): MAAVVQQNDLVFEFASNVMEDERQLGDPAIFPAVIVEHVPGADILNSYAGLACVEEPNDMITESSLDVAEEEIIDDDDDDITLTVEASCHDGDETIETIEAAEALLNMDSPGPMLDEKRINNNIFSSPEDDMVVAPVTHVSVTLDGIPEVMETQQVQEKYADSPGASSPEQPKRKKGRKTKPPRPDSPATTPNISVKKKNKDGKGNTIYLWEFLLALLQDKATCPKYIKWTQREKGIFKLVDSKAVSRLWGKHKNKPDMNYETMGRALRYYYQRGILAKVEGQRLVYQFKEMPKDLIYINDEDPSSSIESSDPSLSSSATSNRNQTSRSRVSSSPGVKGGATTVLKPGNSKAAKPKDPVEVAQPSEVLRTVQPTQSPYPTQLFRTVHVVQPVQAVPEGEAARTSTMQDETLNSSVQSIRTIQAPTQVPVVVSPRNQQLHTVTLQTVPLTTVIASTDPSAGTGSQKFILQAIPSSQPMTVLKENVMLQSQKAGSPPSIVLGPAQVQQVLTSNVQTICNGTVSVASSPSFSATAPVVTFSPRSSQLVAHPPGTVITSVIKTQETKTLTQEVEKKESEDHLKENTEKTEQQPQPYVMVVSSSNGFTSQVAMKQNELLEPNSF
# Method in brief: as §1
# EHF = molecular target: T5, EHF (Homo sapiens, UniProt Q9NZC4 1-300); conditions: protein: recombinant; tags: N-terminal GST; dsDNA, one strand shown
# T5 sequence: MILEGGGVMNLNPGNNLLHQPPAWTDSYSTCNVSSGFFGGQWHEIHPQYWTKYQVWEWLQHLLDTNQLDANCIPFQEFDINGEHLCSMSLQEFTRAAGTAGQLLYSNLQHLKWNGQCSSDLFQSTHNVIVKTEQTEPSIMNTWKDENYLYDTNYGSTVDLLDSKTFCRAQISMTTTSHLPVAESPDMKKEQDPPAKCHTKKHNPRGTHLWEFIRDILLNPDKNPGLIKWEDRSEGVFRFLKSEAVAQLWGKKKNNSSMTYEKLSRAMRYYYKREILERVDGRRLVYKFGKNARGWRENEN
# Method in brief: as §1
# SPI1 = SPI1 (Homo sapiens, UniProt P17947 1-270); conditions: protein: recombinant; tags: N-terminal GST; dsDNA, one strand shown
# Method in brief: as §1
# SPIB = SPIB (Homo sapiens, UniProt Q01892 1-262); conditions: protein: recombinant; tags: N-terminal GST; dsDNA, one strand shown
# Chain of SPIB (Q01892 whole entry): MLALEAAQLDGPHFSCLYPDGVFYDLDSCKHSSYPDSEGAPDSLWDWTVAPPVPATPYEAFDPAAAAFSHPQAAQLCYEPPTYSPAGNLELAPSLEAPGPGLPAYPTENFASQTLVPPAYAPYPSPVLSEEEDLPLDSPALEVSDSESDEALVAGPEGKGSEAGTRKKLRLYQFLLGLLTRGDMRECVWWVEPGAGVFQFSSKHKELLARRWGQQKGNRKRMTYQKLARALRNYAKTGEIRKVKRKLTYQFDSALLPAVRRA
# Method in brief: as §1
# ELK3 = molecular target: T6, ELK3 (Homo sapiens, UniProt P41970 1-407); conditions: protein: recombinant; tags: N-terminal GST; dsDNA, one strand shown
# T6 sequence: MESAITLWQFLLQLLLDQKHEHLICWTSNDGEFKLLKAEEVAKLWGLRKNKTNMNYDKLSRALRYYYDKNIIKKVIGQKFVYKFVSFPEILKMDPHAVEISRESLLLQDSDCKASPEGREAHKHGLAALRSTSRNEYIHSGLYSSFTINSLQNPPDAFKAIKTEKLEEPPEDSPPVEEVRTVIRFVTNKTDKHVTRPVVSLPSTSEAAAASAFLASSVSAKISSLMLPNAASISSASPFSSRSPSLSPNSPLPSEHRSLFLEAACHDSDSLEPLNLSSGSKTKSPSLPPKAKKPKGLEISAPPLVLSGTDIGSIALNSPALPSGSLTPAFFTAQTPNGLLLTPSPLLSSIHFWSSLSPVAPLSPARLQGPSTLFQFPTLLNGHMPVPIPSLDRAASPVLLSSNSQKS
# Method in brief: as §1
# FEV = molecular target: T7, FEV (Homo sapiens, UniProt Q99581 1-238); conditions: protein: recombinant; tags: N-terminal GST; dsDNA, one strand shown
# T7 sequence: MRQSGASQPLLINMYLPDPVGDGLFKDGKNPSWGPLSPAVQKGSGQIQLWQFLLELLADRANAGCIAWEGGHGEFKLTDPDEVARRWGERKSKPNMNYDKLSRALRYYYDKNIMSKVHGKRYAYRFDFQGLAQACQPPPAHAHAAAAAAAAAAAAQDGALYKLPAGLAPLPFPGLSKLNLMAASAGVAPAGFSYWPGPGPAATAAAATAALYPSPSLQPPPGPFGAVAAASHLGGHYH
# Method in brief: as §1
# ETV5 = ETV5 (Homo sapiens, UniProt P41161 1-510); conditions: protein: recombinant; tags: N-terminal GST; dsDNA, one strand shown
# Chain of ETV5 (P41161 whole entry): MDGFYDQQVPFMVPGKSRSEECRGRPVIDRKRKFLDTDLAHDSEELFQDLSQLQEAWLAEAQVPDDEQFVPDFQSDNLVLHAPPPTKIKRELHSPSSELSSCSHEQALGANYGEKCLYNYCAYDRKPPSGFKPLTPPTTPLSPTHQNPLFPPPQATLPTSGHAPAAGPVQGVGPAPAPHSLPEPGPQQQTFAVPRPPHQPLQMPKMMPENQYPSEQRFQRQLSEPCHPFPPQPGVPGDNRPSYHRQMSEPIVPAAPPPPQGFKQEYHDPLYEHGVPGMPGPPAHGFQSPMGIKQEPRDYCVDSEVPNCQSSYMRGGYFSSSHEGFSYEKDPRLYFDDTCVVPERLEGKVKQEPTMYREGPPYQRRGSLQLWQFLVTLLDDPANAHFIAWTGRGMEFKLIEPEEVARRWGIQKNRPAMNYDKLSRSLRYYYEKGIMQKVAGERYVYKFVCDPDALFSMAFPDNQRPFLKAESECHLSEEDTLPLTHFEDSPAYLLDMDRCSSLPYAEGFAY
# Method in brief: as §1
# HSF1 = HSF1 (Homo sapiens, UniProt Q00613 1-529); conditions: protein: recombinant; tags: N-terminal GST; chain copies: 3; dsDNA, one strand shown
# Chain of HSF1 (Q00613 whole entry): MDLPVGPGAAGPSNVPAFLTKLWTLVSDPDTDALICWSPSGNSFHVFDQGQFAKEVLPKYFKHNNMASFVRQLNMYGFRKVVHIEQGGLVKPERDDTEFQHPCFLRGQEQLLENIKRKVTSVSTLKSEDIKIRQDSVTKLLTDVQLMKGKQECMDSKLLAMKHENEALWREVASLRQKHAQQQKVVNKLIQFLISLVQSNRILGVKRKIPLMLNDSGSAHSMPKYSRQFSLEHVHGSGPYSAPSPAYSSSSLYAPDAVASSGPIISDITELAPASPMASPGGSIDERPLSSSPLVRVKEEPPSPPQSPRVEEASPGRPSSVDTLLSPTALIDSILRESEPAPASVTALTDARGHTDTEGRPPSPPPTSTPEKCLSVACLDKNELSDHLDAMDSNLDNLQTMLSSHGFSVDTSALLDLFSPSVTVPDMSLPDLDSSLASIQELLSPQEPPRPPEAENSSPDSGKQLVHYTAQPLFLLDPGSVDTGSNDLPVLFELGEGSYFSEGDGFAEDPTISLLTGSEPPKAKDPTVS
# Method in brief: as §1
# SPIC = molecular target: T8, SPIC (Homo sapiens, UniProt Q8N5J4 1-248); conditions: protein: recombinant; tags: N-terminal GST; dsDNA, one strand shown
# T8 sequence: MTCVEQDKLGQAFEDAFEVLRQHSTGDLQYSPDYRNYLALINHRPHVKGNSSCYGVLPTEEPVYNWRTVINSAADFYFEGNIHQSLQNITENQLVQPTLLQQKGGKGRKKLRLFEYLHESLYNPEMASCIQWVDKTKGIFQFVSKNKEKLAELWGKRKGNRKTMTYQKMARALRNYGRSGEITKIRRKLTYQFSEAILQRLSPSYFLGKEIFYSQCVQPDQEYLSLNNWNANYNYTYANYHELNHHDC
# Method in brief: as §1
# ELF4 = ELF4 (Homo sapiens, UniProt Q99607 1-663); conditions: protein: recombinant; tags: N-terminal GST; dsDNA, one strand shown
# Chain of ELF4 (Q99607 whole entry): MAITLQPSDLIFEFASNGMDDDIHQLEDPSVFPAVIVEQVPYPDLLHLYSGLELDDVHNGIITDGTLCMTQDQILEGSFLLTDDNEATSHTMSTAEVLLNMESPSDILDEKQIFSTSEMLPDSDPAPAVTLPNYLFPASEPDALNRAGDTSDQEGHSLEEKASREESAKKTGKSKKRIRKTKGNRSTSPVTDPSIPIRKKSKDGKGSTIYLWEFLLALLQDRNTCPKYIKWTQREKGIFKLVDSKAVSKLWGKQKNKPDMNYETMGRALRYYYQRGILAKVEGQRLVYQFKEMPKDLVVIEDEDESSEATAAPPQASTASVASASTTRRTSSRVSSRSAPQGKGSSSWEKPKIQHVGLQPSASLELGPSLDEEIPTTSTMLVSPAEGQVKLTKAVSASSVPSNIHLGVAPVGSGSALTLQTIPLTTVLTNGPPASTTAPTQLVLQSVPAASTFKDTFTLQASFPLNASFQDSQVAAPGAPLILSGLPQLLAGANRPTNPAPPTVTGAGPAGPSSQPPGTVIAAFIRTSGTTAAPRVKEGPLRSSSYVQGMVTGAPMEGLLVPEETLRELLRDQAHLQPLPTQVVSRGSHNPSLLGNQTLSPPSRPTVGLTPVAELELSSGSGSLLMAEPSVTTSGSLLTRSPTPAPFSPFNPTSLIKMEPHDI
# Method in brief: as §1
# ELK4 = molecular target: T9, ELK4 (Homo sapiens, UniProt P28324-2 1-405); conditions: protein: recombinant; tags: N-terminal GST; dsDNA, one strand shown
# T9 sequence: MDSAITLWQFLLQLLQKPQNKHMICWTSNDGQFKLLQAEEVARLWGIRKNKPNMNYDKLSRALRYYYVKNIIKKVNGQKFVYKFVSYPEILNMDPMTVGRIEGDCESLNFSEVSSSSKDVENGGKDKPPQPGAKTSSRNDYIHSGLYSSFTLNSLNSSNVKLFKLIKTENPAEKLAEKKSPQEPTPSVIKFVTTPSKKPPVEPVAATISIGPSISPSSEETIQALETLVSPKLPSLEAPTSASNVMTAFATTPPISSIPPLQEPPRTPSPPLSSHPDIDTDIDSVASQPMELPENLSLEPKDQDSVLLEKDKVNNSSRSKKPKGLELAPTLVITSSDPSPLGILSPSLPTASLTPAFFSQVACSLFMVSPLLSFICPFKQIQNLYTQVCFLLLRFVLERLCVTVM
# Method in brief: as §1
# ETV2 = molecular target: T10, ETV2 (Homo sapiens, UniProt O00321 1-342); conditions: protein: recombinant; tags: N-terminal GST; dsDNA, one strand shown
# T10 sequence: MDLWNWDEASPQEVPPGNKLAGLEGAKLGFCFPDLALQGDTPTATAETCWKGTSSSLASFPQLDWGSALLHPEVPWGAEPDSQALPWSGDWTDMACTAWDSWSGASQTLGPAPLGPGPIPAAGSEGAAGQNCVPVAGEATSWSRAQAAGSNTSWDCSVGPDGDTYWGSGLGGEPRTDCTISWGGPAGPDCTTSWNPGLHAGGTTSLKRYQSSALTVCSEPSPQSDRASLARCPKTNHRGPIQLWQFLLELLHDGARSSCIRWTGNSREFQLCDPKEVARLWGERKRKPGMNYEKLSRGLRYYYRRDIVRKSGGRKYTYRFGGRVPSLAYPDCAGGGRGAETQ
# Method in brief: as §1
# ELF3 = molecular target: T11, ELF3 (Homo sapiens, UniProt P78545 1-371); conditions: protein: recombinant; tags: N-terminal GST; dsDNA, one strand shown
# T11 sequence: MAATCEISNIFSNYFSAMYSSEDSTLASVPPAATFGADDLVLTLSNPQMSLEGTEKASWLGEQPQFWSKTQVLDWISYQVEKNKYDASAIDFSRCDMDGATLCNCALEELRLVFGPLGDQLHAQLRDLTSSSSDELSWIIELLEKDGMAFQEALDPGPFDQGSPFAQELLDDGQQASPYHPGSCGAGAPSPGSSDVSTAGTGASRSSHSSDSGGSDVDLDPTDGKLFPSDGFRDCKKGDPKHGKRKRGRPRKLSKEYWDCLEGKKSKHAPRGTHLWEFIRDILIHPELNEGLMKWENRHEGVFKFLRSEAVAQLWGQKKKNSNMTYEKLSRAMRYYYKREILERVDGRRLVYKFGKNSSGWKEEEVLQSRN
# Method in brief: as §1
# CRX = CRX (Homo sapiens, UniProt O43186 1-299); conditions: protein: recombinant; tags: N-terminal GST; dsDNA, one strand shown
# Chain of CRX (O43186 whole entry): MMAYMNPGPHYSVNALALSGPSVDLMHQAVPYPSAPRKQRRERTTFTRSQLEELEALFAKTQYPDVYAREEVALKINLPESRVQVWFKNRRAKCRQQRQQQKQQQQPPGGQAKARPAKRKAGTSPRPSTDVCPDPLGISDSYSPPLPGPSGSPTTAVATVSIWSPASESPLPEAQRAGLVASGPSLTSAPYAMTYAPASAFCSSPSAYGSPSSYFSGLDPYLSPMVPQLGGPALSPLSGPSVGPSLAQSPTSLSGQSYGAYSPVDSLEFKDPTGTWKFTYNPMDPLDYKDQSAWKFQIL
# Method in brief: as §1
# ETV1 = ETV1 (Homo sapiens, UniProt P50549 1-477); conditions: protein: recombinant; tags: N-terminal GST; dsDNA, one strand shown
# Chain of ETV1 (P50549 whole entry): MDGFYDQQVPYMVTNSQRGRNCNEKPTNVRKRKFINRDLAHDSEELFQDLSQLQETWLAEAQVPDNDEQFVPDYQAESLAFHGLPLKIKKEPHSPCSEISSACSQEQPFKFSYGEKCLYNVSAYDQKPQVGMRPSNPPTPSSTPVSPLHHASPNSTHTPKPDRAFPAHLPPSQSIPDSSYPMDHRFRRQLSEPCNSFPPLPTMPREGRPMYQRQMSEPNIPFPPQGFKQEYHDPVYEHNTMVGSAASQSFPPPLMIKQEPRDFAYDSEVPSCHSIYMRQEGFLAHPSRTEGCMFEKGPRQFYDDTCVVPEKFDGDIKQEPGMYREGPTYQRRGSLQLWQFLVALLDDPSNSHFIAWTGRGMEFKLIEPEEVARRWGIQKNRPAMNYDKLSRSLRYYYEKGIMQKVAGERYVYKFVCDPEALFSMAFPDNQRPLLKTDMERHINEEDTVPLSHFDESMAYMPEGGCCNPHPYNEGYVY
# Method in brief: as §1
sequence,measurement,setting,value
TTATTA,binding signal,FLI1,"1.17 fold enrichment (6-mer frequency, TF over GST control)"
same,binding signal,ELK1,"1.05 fold enrichment (6-mer frequency, TF over GST control)"
same,binding signal,GABPA,"1.04 fold enrichment (6-mer frequency, TF over GST control)"
same,binding signal,ERG,"1.1 fold enrichment (6-mer frequency, TF over GST control)"
same,binding signal,ELF1,"1.1 fold enrichment (6-mer frequency, TF over GST control)"
same,binding signal,EHF,"1.14 fold enrichment (6-mer frequency, TF over GST control)"
same,binding signal,SPI1,"1.1 fold enrichment (6-mer frequency, TF over GST control)"
same,binding signal,SPIB,"1.04 fold enrichment (6-mer frequency, TF over GST control)"
same,binding signal,ELK3,"1.2 fold enrichment (6-mer frequency, TF over GST control)"
same,binding signal,FEV,"1.09 fold enrichment (6-mer frequency, TF over GST control)"
same,binding signal,ETV5,"1.14 fold enrichment (6-mer frequency, TF over GST control)"
same,binding signal,HSF1,"1.75 fold enrichment (6-mer frequency, TF over GST control)"
same,binding signal,SPIC,"1.31 fold enrichment (6-mer frequency, TF over GST control)"
same,binding signal,ELF4,"1.18 fold enrichment (6-mer frequency, TF over GST control)"
same,binding signal,ELK4,"1.03 fold enrichment (6-mer frequency, TF over GST control)"
same,binding signal,ETV2,"1.2 fold enrichment (6-mer frequency, TF over GST control)"
same,binding signal,ELF3,"1.09 fold enrichment (6-mer frequency, TF over GST control)"
same,binding signal,CRX,"2.49 fold enrichment (6-mer frequency, TF over GST control)"
same,binding signal,ETV1,"1.11 fold enrichment (6-mer frequency, TF over GST control)"
